This is an account of results in PMC4552634, “A New Set of Chemical Starting Points with Plasmodium falciparum Transmission-Blocking Potential for Antimalarial Drug Discovery” (PLoS ONE, 2015).

The structures appear in SMILES notation. Out of some 13,000 compounds screened, about 3,200 (25%) showed an effect of 50% or more. This is one part of the list.

Broadly, the % Inhibition is the change of the read-out against control, counted positive when it falls.

This assay has as its system P. falciparum stage V gametocytes. Also noted: BacTiter-Glo ATP luminescence viability of purified stage V gametocytes in 384-well plates, per cent inhibition versus DMSO. The following applies: 48 h, 5 µM; inhibitor.
`COc1ccc(-c2nc(NC(=O)Cc3coc4cc(OC)ccc34)sc2C)cc1` [TCMDC-124497]: the “% Inhibition” value is listed as 27.62%.

Turning to `COC(=O)c1ccc(CC(C)NCC(O)c2cccc(C(F)(F)F)c2)c(OC)c1` (centres unmarked) [TCMDC-131469], the “% Inhibition” value is 14.6%.

As to `CCc1nc2ccc(C(=O)OC)nc2n1Cc1ccc2oc(-c3ccccc3N)c(Br)c2c1` [TCMDC-131989], the “% Inhibition” value is reported as 82.84%.

For `COc1ccc2ncc(C)c(CCN3CCC(NCc4ccc5c(n4)NC(=O)CS5)CC3)c2c1` [TCMDC-134648], the “% Inhibition” value is reported as 44.1%.

On to `COc1ccc(CN2CCC(CNC(C)c3cccc4ccccc34)CC2)cc1` (stereo not drawn) [TCMDC-141341], for which the “% Inhibition” value is on record as -19.33%.

In the case of `COc1ccccc1CCNc1ncnc2c1[nH]c1ccc(F)cc12` [TCMDC-124556], the “% Inhibition” value is recorded as 39.14%.

`Cc1csc(-c2nc(NCc3cccnc3)ncc2-c2ccsc2)n1` [TCMDC-124841]: the “% Inhibition” value is recorded as 9.704%.

As for `O=C(Nc1nc(-c2cc(F)ccc2F)cs1)c1cncc(Br)c1` [TCMDC-123613], the “% Inhibition” value was -58.06%.

Consider `COc1cc(NCCCNC(=O)c2ccc(Cl)c(Cl)c2)nc2ccccc12` [TCMDC-140373], for which the “% Inhibition” value is listed as -10.34%.

With `Cc1[nH]c2c(NCc3ccc(F)cc3)nccc2c1C` [TCMDC-132310], the “% Inhibition” value is 15.19%.

Turning to `FC(F)(F)Oc1ccc(Nc2cc(-c3ccncc3)nc(-c3cccnc3)n2)cc1` [TCMDC-125416], the “% Inhibition” value is 22.38%.

As for `CC(C)CNCc1cccc(-c2cccc(CN(C(=O)NC3CCCCC3)C3CCN(Cc4ccccc4)CC3)c2)c1` [TCMDC-140627], the “% Inhibition” value stood at 95.46%.

Regarding `O=[N+]([O-])c1ccc(N2CCCN(C(=S)Nc3ccc(F)cc3Br)CC2)nc1` [TCMDC-124054], the “% Inhibition” value is reported as 81.59%.

As to `CCc1ccc(C2CCN(CCCCNC(=O)c3ccc(-c4ccc(Cl)cc4)cc3)CC2)c(O)c1` [TCMDC-138548], the “% Inhibition” value turned out to be 18.22%.

Take `N#Cc1cccc(-c2ccc(C(=O)Nc3ccc4c(c3)CCN(C3CCC3)CC4)cn2)c1` [TCMDC-135996]: the “% Inhibition” value was found to be -32.92%.

With `COc1cccc(NC(=O)CSc2nc(-c3ccccc3Cl)ns2)c1` [TCMDC-123544], the “% Inhibition” value stood at 62.62%.

`O=C(NCCN1CCCC1)c1cccc(Nc2nccc(Nc3ccc(Oc4ccccc4)cc3)n2)c1` [TCMDC-138602]: the “% Inhibition” value is listed as -15.16%.

As to `CN1CCN(CCCCCCNc2c3ccccc3nc3ccccc23)CC1` [TCMDC-137542], the “% Inhibition” value is 98.34%.

Regarding `N#Cc1ccc2c(c1)CCN(CCC1CCC(NC(=O)/C=C/c3c[nH]c4ccc(F)cc34)CC1)CC2` (centres unmarked) [TCMDC-139667], the “% Inhibition” value came to -9.203%.

Consider `CN1CCOc2ccc(Nc3nnc(-c4cccc(-c5cccnc5)c4)o3)cc2C1` [TCMDC-134278], for which the “% Inhibition” value is recorded as -13.91%.

On to `Cc1[nH]c2ccccc2c1C(=O)C(C)Sc1nnc(-c2ccccc2F)o1` (stereo not drawn) [TCMDC-125312], for which the “% Inhibition” value was determined as 68.46%.

As to `COc1ccc2[nH]c(C(=O)Nc3ccc4nc(-c5ccccc5)[nH]c4c3)cc2c1` [TCMDC-134305], the “% Inhibition” value is recorded as -25.97%.

`CC(Oc1c(C2CCN(CCCCNC(=O)c3ccc(-c4ccc(Cl)cc4)cc3)CC2)ccc2c1CCCC2)C(N)=O` (stereo not drawn) [TCMDC-134653]: the “% Inhibition” value was found to be 65.96%.

For the compound `CNCCNCc1ccc(-c2ccc(-c3nc4ccc(C(F)(F)F)cc4[nH]3)cc2)cc1` [TCMDC-132833], the “% Inhibition” value is 32.25%.

On to `Cc1cc(NCCc2ccccc2)nc(/N=C(\N)Nc2ccccc2Cl)n1` [TCMDC-138370], for which the “% Inhibition” value is given as 92.38%.

In the case of `Cn1cnc(CCNC(=O)c2cccc(-c3csc(-c4nc5ccccc5[nH]4)c3)c2)c1` [TCMDC-132501], the “% Inhibition” value was found to be 74.26%.

Take `CCCN(Cc1nnc(-c2ccco2)o1)C(=O)C1CCCN(C(=O)c2ccc(Cl)cc2)C1` (centres unmarked) [TCMDC-125334]: the “% Inhibition” value was -4.25%.

In the case of `CC(C)Nc1nc(NCCc2cnc[nH]2)nc(Nc2ccc(Oc3ccccc3)cc2)n1` [TCMDC-139746], the “% Inhibition” value stood at -7.765%.

On to `Cc1ccccc1NC(=O)NC1CCN(CCCCCNC(=O)/C=C/c2ccc(Cl)c(Cl)c2)CC1` [TCMDC-135701], for which the “% Inhibition” value turned out to be -65.25%.

As to `CC1(C)CC(NCCCCCCCOc2ccc(OCc3ccccc3)cc2)CC(C)(C)N1` [TCMDC-138958], the “% Inhibition” value was found to be 104%.

For the compound `COC(=O)CNC(c1ccccc1)c1cc(Br)ccc1NC(=O)c1ccccc1Br` (centres unmarked) [TCMDC-124194], the “% Inhibition” value turned out to be 56.77%.

On to `Cc1ccc2nc(C)cc(NC(=O)Nc3ccc(N(C)C)cc3)c2c1` [TCMDC-140108], for which the “% Inhibition” value was -84.19%.

For `c1ccc(C(c2cccs2)N2CCN(Cc3ccc(OCCCN4CCCCC4)cc3)CC2)cc1` (stereo not drawn) [TCMDC-141954], the “% Inhibition” value turned out to be 38.42%.

For the compound `Cc1cccc2[nH]c(-c3cccc(-c4ccc(NC(=O)CCc5cnc[nH]5)cc4)c3)nc12` [TCMDC-132159], the “% Inhibition” value was -12.17%.

For the compound `O=C(/C=C/c1ccc(Cl)c(Cl)c1)NCCCCCN1CCCC(C(=O)Nc2cccc(Cl)c2)C1` (centres unmarked) [TCMDC-136122], the “% Inhibition” value was determined as -10.14%.

With `CC(CN(C)C)C(=O)Nc1cccc(-c2ccc(-c3nc4ccccc4[nH]3)cc2)c1` (centres unmarked) [TCMDC-137107], the “% Inhibition” value was found to be -47.86%.

`COC(=O)C(C)(C)c1ccc(CC(C)NCC(O)c2cccc(C(F)(F)F)c2)cc1` (stereo not drawn) [TCMDC-131482]: the “% Inhibition” value is given as 7.113%.

`O=C(Cn1cnc2c(nnn2Cc2ccccc2F)c1=O)Nc1ccc2c(c1)OCCO2` [TCMDC-124462]: the “% Inhibition” value is -30.94%.

Consider `Cc1ccc(CN2CCCN(Cc3ccc(C(=O)Nc4ccc(Cl)cc4)cc3)CC2)s1` [TCMDC-136414], for which the “% Inhibition” value is reported as 86.68%.

As to `NC1CCN(c2nc(NCCCc3ccc(O)cc3)nc(NCc3ccccc3-c3ccc(C(F)(F)F)cc3)n2)CC1` [TCMDC-133395], the “% Inhibition” value is 21.49%.

Take `C[C@H]1CN(Cc2cccc(-c3cc(CNC(=O)c4cccc(CC5CCN(C)CC5)c4)ccc3F)c2)CCN1C` [TCMDC-136349]: the “% Inhibition” value was determined as 103.8%.

As to `CC(C)(C)c1ccc(S(=O)(=O)Nc2cc(Cl)ccc2Cn2ccc(N3CCNCC3)nc2=O)cc1` [TCMDC-132581], the “% Inhibition” value is given as 5.996%.

With `N#Cc1cccc(CN2CCCN(c3ccc(NC(=O)c4cccs4)cc3)CC2)c1` [TCMDC-134987], the “% Inhibition” value is recorded as -14.58%.

For `Cc1ccc(C)c(S(=O)(=O)NCC2CCN(Cc3ccc(O)cc3)CC2)c1` [TCMDC-141802], the “% Inhibition” value was 45.59%.

With `NC(=O)c1ccccc1OCC(=O)Nc1cccc(-c2ccc(-c3nc4ccc(C(F)(F)F)cc4[nH]3)cc2)c1` [TCMDC-132132], the “% Inhibition” value is given as -3.438%.

For `Cc1c(C(=O)NC2CCC(CN3CCC(c4c[nH]c5ccccc45)CC3)CC2)cnn1-c1c(Cl)cc(Cl)cc1Cl` (centres unmarked) [TCMDC-140357], the “% Inhibition” value is reported as 8.343%.

In the case of `CC(=O)Nc1ccc(CN(C)C2CCN(c3cc(NC(=O)c4cccc(C)c4)ccn3)CC2)cc1` [TCMDC-134982], the “% Inhibition” value is given as -8.957%.

For `N#Cc1cccc(-c2cnc(N)c(-c3nc4ccc(S(N)(=O)=O)cc4[nH]3)c2)c1` [TCMDC-138816], the “% Inhibition” value is 7.84%.

Consider `COc1ccc(-c2cccc(NC(=O)c3cccc(Cl)c3)c2)cc1CN1CCC(O)CC1` [TCMDC-132618], for which the “% Inhibition” value was determined as 87.3%.

`O=C(COc1ccccc1)Nn1cnc2ccccc21` [TCMDC-124536]: the “% Inhibition” value was 15.87%.

Consider `CCn1c(SC)nnc1C1CCCN(CC(=O)Nc2nc3ccc(OC)cc3s2)C1` (stereo not drawn) [TCMDC-123539], for which the “% Inhibition” value amounted to 2.495%.

`COc1ccc2cc(C(=O)NC3CCC(CCN4CCc5cc(C#N)ccc5C4)CC3)[nH]c2c1` (centres unmarked) [TCMDC-139193]: the “% Inhibition” value was -26.16%.

For `CCCC1N=C(N)N=C(N)N1c1ccc(C)cc1` (centres unmarked) [TCMDC-131297], the “% Inhibition” value is 8.167%.

As for `CC(C)NCc1cccc(-c2ccc(NC(=O)c3cccc(C#N)c3)cc2)c1` [TCMDC-132672], the “% Inhibition” value is reported as -57.78%.

Turning to `CC(=O)Nc1ccc(C(=O)Nc2ccc(-c3csc(-c4nc5ccccc5[nH]4)c3)cc2)cn1` [TCMDC-132393], the “% Inhibition” value was 4.532%.

Take `COc1cc(Cc2cnc(N)nc2N)cc(OC)c1OCCNC(=O)[C@@H](N)CCC(=O)O` [TCMDC-137685]: the “% Inhibition” value stood at -2.761%.

For `Cc1ccc2[nH]c(-c3ccc(/C=C/C(=O)NC4CCN(Cc5ccccc5)CC4)cc3)nc2c1C` [TCMDC-140451], the “% Inhibition” value stood at -45.16%.

For `COc1ccccc1N1CCN(CCCCN(C(=O)Nc2cccc(Cl)c2)C(=O)Nc2cccc(Cl)c2)CC1` [TCMDC-131986], the “% Inhibition” value is -74.5%.

As to `CCOc1ccc(C2CCN(CCCCNC(=O)c3ccc(NC(=O)c4ccc(Cl)cc4)cc3)CC2)c(OCC)c1` [TCMDC-138260], the “% Inhibition” value was found to be 93.19%.

For `CCN(CCO)Cc1ccc(-c2ccc(NS(=O)(=O)c3cccc4cccnc34)cc2)cc1` [TCMDC-136477], the “% Inhibition” value was -29.46%.

For `CCOC(=O)N1CCN(CCCCCNc2cc(C)nc(/N=C(\N)Nc3ccc(Cl)cc3)n2)CC1` [TCMDC-138013], the “% Inhibition” value is 60.55%.

Regarding `COc1ccc(S(=O)(=O)N2CCC(NS(=O)(=O)c3ccc(F)cc3)CC2)cc1` [TCMDC-123512], the “% Inhibition” value was found to be 11.24%.

Turning to `COc1cc2c(C3CCN(CC4CCC(NC(=O)/C=C/c5ccc(Cl)c(Cl)c5)CC4)CC3)c[nH]c2cn1` (centres unmarked) [TCMDC-140245], the “% Inhibition” value is on record as 13.08%.

`Cc1ccc(-c2nc3ccc(C(=O)NC4CCC(N5CCCc6ccc(C#N)cc6C5)CC4)cc3[nH]2)cc1` (centres unmarked) [TCMDC-133551]: the “% Inhibition” value stood at -1.563%.

As for `COc1cc2nc(N3CCC(CNC(=O)c4ccc(-c5ccc(C#N)cc5)cc4)CC3)nc(N)c2cc1OC` [TCMDC-138713], the “% Inhibition” value is reported as 15.4%.

As to `O=C(O)C[C@H](NC(=O)CCCNC(=O)c1cccc(-c2ccc(Cl)c(Cl)c2)c1)C(=O)O` [TCMDC-139508], the “% Inhibition” value is reported as 11.45%.

Consider `CC(C)C[C@H](Nc1ccnc(NCC2CCCCC2)n1)C(=O)NCCc1ccccc1` [TCMDC-134713], for which the “% Inhibition” value was determined as -30.95%.

`Cc1cc(C(=O)Nc2ccc3c(c2)CCN3C2CCN(Cc3ccc4nsnc4c3)C2)no1` (stereo not drawn) [TCMDC-135076]: the “% Inhibition” value is on record as -30.56%.
